Bioassay records from PubChem BioAssay.
A3G deaminase: APOBEC3G (human) deaminase inhibition; recombinant A3G, ssDNA deamination FAM/TAMRA fluorescence; Q9HC16; inhibition, % at 20 µM; 0.28% of 330,000 active; AID 493012;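 active = inhibition of at least 40% at 20 µM, with no more than 30% in the related APOBEC3A deaminase screen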;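 note: plate controls were DMSO wells with A3G for no effect and wells lacking A3G enzyme for full effect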
CendR NRP1 mod: modulators of CendR peptide binding to human neuropilin-1; O14786; FAM-RPARPAR peptide binding to NRP-1, fluorescence polarization; inhibition, % at 25 µM; 0.85% of 360,000 active;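 active = inhibition or corrected inhibition above about 18%, plus a signal ratio from 0.5 to 1.5, limit read from the data, passing the limit was not always enough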
Target sequence (O14786 whole entry, looked up): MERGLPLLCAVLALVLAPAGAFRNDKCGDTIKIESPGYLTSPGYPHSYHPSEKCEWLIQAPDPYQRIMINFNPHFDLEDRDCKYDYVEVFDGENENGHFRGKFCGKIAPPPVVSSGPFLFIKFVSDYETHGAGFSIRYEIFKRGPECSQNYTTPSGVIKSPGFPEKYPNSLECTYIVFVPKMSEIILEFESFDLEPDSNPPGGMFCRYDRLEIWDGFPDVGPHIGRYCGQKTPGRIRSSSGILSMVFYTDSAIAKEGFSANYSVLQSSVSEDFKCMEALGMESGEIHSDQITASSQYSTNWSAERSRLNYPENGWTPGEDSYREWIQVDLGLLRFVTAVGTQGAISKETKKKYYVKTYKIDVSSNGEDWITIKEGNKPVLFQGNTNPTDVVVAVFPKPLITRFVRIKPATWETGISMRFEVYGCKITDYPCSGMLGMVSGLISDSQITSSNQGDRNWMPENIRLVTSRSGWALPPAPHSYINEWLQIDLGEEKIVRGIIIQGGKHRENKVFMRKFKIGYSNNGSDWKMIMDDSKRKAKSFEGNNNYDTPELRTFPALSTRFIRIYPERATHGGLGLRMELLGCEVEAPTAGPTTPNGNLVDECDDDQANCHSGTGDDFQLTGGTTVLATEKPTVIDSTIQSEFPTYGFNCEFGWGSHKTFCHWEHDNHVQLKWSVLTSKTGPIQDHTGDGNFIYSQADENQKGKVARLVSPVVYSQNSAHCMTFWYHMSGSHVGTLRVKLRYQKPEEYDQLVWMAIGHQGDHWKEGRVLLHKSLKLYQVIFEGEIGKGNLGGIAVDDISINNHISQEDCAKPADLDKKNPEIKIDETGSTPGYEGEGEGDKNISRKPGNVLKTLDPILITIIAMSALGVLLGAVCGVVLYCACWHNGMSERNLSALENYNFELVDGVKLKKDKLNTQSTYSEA
VLA-4 inh: inhibition in a human VLA-4 binding assay. P13612. VLA-4 expressing cells, ligand binding flow cytometry. inhibition, % (about 7 µM as worked out from the volumes in the protocol). 0.2% of 330,000 active; in the data active = inhibition above about 50%
APOBEC3A inh: inhibitors of human APOBEC3A DNA deaminase. P31941. inhibition, % at 20 µM. recombinant A3A, FAM/TAMRA ssDNA deamination fluorescence. AID 493011. 0.41% of 330,000 active;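 active = at least 40% inhibition at 20 µM here, with at most 30% in a related deaminase screen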;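 note: plate controls were A3A with DMSO for no effect and wells lacking A3A enzyme for full effect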
beta cell repl: MIN6 beta-cell proliferation induction | MIN6 cells proliferation, ATPlite luminescence, 48 h; cells starved in 0.2% serum; 100% = growth in 10% serum | proliferation, % at 10 µM | 0.29% of 330,000 active | AID 2380;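 active = compounds whose signal lies at least 3.5 SD above the mean of all wells on their plate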;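 note: 0% = DMSO-treated cells in low-serum medium and 100% = 10% serum control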
VLA-4 allo CP: confirmation of allosteric modulators of human VLA-4 integrin; 2% of 1,300 active; U937 cells, HUTS-21 LIBS mAb binding, flow cytometry; LDV ligand present at threefold Kd; inhibition, % at 6.7 µM; shares compounds with VLA-4 inh; in the data active = inhibition above about 40%;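 note: 0% = ligand without compound and 100% = no ligand background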
* = called active by the depositor; nt = not tested or not shown. Most compounds without a hit are left out; they make up all but 1.8% or so of the library.

SMILES	A3G deaminase	CendR NRP1 mod	VLA-4 inh	APOBEC3A inh	beta cell repl	VLA-4 allo CP
CN(C)CCCNC(=O)C[C@H]1C[C@H](C(=O)N2CCOCC2)[C@@]2(C)c3[nH]c4ccc(Cl)cc4c3CCN2C1=O	-2	-4	nt	-2	nt	nt
COc1ccc(CCCc2n[nH]c(=S)n2C)cc1C	27	0	8	-1	-2	nt
Cc1ccc(S(=O)(=O)N2CCCCC2)cc1NC(=O)c1cnccn1	-10	-1	nt	-2	4	nt
COc1cccc(Nc2nc3cc(OC)ccc3cc2C#N)c1	-1	-6	-11	4	-3	nt
COc1cccc(NC(=O)CN(C)C(=O)Cn2cnc3ccccc3c2=O)c1	-8	-6	0	-2	0	nt
CC(=O)Nc1ccc(NC(=O)CN(c2cc(Cl)ccc2Cl)S(C)(=O)=O)cc1	-1	2	60*	1	2	-12
Cc1ccc(S(=O)(=O)N2CCOCC2)cc1NC(=O)COC(=O)c1ccccc1OCc1c(C)noc1C	-6	-3	40	-2	0	-14
NS(=O)(=O)c1ccc(NC(=O)Nc2ccccc2)cc1	-4	-6	3	-3	-3	-1
Cc1ccc(S(=O)(=O)N2[C@@H](c3ccc(Br)cc3)C(C(=O)O)=C[C@H]2C(C)(C)C)cc1	-2	-12	52*	-3	-4	-1
COc1ccc(C2=NS(=O)(=O)N(C)C(C(=O)NC3CCCCC3)=C2)cc1OC	2	-8	3	0	0	nt
COc1ccc(CCCc2nnc(SCC(=O)Nc3cc(C)ccc3C)o2)cc1	-2	2	-2	0	0	nt
O=C(Nc1ccc(N2CCOCC2)c(S(=O)(=O)Nc2ccc(Cl)cc2)c1)c1ccc(=O)[nH]n1	8	-3	-9	37	2	nt
O=C1NN(c2ccccc2)C(=O)/C1=C/c1cccs1	1	nt	41	2	-3	-5
CCOc1ccc(C(=O)NCC(=O)OCCCOC(=O)CNC(=O)c2ccc(OCC)cc2)cc1	-2	7	9	7	1	nt
Cc1ccc(C(=O)CN(CCCC(N)=O)C(=O)c2ccncc2)cc1	-11	8	27	-2	3	nt
CCOc1ccccc1C(=O)NCC(=O)NNC(=O)c1cccs1	-6	-2	-7	-6	-1	nt
CCOC(=O)N1CCC(N2Cc3cccc(C(=O)NCc4ccc(C)cc4)c3C2=O)CC1	-1	-12	50*	-1	-5	14
COc1ccc(Cl)cc1NC(=O)CN(C)C(=O)C1COc2ccccc2O1 (centres undefined)	-5	-1	4	4	-4	nt
CCOC(=O)c1c(NC(=O)C2c3ccccc3Oc3ccccc32)sc(C(N)=O)c1C	-5	-10	14	-2	-3	15
COc1ccc(-c2nnc3ccc(SCC(=O)N4CCCCC4)nn23)cc1OC	-13	13	21	-1	-4	7
Cc1ccc(NS(=O)(=O)c2ccc3c(c2)CC(=O)N3)cc1F	-7	21	41	-4	4	3
Cc1nc2cc(-c3ccc(Cl)cc3)nn2c(C)c1CCC(=O)NCc1ccco1	-2	-7	52*	0	-3	18
COC(=O)/C=C1\SC(=NC(=O)c2ccc(C)cc2)NC1=O	-16	10	51*	-1	-2	2
Cc1ccc(CC(=O)Nc2cc(C)ccn2)cc1	0	10	7	-2	-3	nt
COc1ccc(NC(=O)Nc2ccc(F)cc2)cn1	-6	-2	4	0	-2	6
SMILES	A3G deaminase	CendR NRP1 mod	VLA-4 inh	APOBEC3A inh	beta cell repl	VLA-4 allo CP
Cc1ncc(S(=O)(=O)c2ccccc2)c(-c2ccccc2)n1	-1	8	7	-2	-1	nt
Cc1cc(NC(=O)CSc2ccc3nnc(-c4ccc(Cl)cc4)n3n2)no1	-7	4	-1	-5	-2	4
O=C1Cc2cc(S(=O)(=O)Nc3ccc(N4CCOCC4)cc3)ccc2N1	-4	-5	10	3	0	-10
N=c1sccn1CC(=O)NCCc1ccc(Cl)cc1Cl	3	-12	95*	3	-4	-9
COc1cc(-c2cc(C(=O)N3CCN(c4ccccn4)CC3)c3ccccc3n2)cc(OC)c1OC	-4	1	-6	-5	-3	-6
CC1(C(=O)NS(=O)(=O)c2ccccc2Cl)CCN1C(=O)CC1CCCCC1 (centres undefined)	nt	-1	nt	nt	nt	nt
CS(=O)c1nc(-c2ccc(Br)cc2)cc(-c2ccccc2)c1C#N (centres undefined)	-9	-9	59*	-1	-4	41*
COc1ccc(OC)c(C(=O)COC(=O)c2[nH]c(C)c(C(C)=O)c2C)c1	-11	-11	nt	-3	-3	nt
C[C@@H]1CN([C@@H](C)CO)C(=O)CCCn2nncc2CO[C@H]1CN(C)S(=O)(=O)c1cn(C)cn1	nt	-7	nt	nt	nt	nt
CCCN(C(=O)c1ccccc1N)c1c(C)n(C)n(-c2ccccc2)c1=O	-1	7	-1	1	0	-10
CC[C@]12c3[nH]c4ccccc4c3CCN1C(=O)C(CC(=O)NCc1ccco1)C[C@@H]2C(=O)N1CCN(C(=O)C2CC2)CC1 (some centres undefined)	0	-8	58*	1	-4	-3
COc1ccc(Cl)cc1NC(=O)C[n+]1cccc(C)c1	-3	-6	2	-5	-2	nt
FC(F)(F)c1cccnc1N1CCN(c2ncnc3nc[nH]c23)CC1	-8	-4	50*	-5	7	7
COc1ccc(C(=S)N2CCN(c3ccccc3Cl)CC2)cc1OC	37	9	12	-3	3	nt
COc1ccc(CCNC(=O)CCNC(=O)N2CC(=O)Nc3ccccc32)cc1OC	-5	5	43	-5	-3	nt
CCCCCc1cc(=O)oc2c(C(CCN3CCCC3)c3ccc(N(C)C)cc3)c(OC)cc(OC)c12 (centres undefined)	-3	2	3	3	-8	nt
CS(=O)(=O)c1cccc(C(=O)NCc2ccc(F)cc2)c1	-2	15	93*	-2	-2	-6
COc1ccc(CN2CCN(C(=O)Cn3ncn4cccc4c3=O)CC2)c(OC)c1OC	-6	0	-5	-2	3	nt
O=C(CNC(=O)c1sc2ccccc2c1Cl)NCc1cccc(C(F)(F)F)c1	-8	12	53*	0	-2	0
CN1CCOc2cc(S(=O)(=O)NCc3ccc(S(N)(=O)=O)cc3)ccc21	9	6	16	4	-2	nt
C[C@H](NC(=O)c1ccccc1Cl)C(=O)NCCc1ccc(S(N)(=O)=O)cc1	-4	3	-12	0	0	nt
COc1ccc(-c2nnc3ccc(SCC(=O)NCc4ccco4)nn23)cc1OC	-4	10	10	7	7	1
CCOC(=O)c1ccccc1NC(=S)N1CCN(C(=O)c2ccco2)CC1	1	7	-2	-1	1	nt
